In the library only some 3.6% were active in any assay of this set; here they are far more common.
Sm TGR inh: blocks Schistosoma mansoni thioredoxin glutathione reductase | Q962Y6 | purified TGR, DTNB reduction, TNB absorbance 405 nm | Potency, µM (series often up to 114 µM), most hits filed as inhibitors | 360,000 compounds, 3% hits; also: nearly all actives have a fitted effect of over 60% in size
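Kinetic colorimetric format: TGR-catalysed, NADPH-driven DTNB reduction monitored via TNB absorbance. Enzyme dispensed at 20 nM; compound exposure 15 min at room temperature before reaction start.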
AmpC detergent: AmpC beta-lactamase inhibition with detergent present | 370,000 compounds, 0.041% hits | P00811 | AmpC hydrolysis of nitrocefin, absorbance 480 nm, 0.01% Triton | Potency, µM (doses to about 114 µM), actives largely listed as inhibitors; also: nearly all actives have a fitted effect of over 25% in size
Target sequence (P00811 whole entry, looked up): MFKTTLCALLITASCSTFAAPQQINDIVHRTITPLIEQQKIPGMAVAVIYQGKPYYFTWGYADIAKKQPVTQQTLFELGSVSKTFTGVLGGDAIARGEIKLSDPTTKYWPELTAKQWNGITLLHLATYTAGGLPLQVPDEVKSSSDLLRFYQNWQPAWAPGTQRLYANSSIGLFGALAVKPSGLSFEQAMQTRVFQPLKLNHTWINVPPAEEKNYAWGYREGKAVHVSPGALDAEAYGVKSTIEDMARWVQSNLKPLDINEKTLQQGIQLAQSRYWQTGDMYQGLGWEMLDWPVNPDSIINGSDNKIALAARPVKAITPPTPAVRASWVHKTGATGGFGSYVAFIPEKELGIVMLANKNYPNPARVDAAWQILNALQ
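20 mM phosphate pH 7.0 + 0.01% (detergent screen) or 0.0001% Triton X-100; 5.3 nM AmpC reagent; cpd preinc 15 min RT; nitrocefin (800 uM stock) to start; A480 q20 s × 4 min; Activity was normalised to no-enzyme and no-compound control wells.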
AmpC no deterg: AmpC beta-lactamase inhibition without detergent | P00811 | AmpC nitrocefin hydrolysis, absorbance 480 nm, 0.0001% Triton | Potency, µM (top dose mostly 57.1 µM), actives largely listed as inhibitors | 330,000 compounds, 0.52% hits; also: nearly all actives have a fitted effect of over 20% in size
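AmpC (5.3 nM in the dispensed reagent) in 20 mM phosphate pH 7.0 with 0.01% (detergent screen) or 0.0001% Triton X-100 was preincubated with compounds for 15 min at room temperature. Nitrocefin was then added from an 800 uM solution, and hydrolysis was followed at 480 nm.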
FBPA Giardia inh: inhibitors of Giardia lamblia fructose-1,6-bisphosphate aldolase. A8B2U2. AID 2451. 290,000 compounds, 0.71% hits. purified Giardia FBPA. Potency, µM (doses to about 59.6 µM), actives largely listed as inhibitors; also: nearly all actives have a fitted effect of over 55% in size
Target sequence (A8B2U2 whole entry, looked up): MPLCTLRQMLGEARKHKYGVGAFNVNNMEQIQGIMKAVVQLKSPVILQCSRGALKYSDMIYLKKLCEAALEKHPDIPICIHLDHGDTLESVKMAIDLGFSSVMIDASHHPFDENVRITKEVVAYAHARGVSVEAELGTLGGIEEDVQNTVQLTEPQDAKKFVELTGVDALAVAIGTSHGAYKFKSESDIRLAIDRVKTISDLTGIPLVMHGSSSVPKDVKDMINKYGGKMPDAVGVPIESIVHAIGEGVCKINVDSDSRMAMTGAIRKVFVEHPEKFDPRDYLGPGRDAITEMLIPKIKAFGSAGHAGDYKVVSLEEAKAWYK
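Giardia FBPA (40 nM reagent) was preincubated 10 min at RT with compound (up to 57.5 uM final), then substrate plus GAPDH/TPI/NAD/arsenate coupling system with diaphorase/resazurin was added; resorufin fluorescence (525/598 nm) was read after 20 min.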
Numbers stand for hits; 0 = inactive; ? = inconclusive; - = not tested or not shown; [ ] = dose if it differs, or a comment. Calls follow the shape of the dose curve; as a rule, active = well fitted curve in the direction sought with a large enough effect; inconclusive = small, poorly fitted or top-dose-only effect, or another doubt; inactive = no such curve, though single readings can be large; an effect the other way counts as inactive or inconclusive.

SMILES | Sm TGR inh | AmpC detergent | AmpC no deterg | FBPA Giardia inh
CNC(=O)/C(C#N)=C\c1ccc(CNS(=O)(=O)c2ccccc2)o1 | 0 | 0 | 0 | 0
O=[N+]([O-])c1cc(-c2ncccn2)c([N+](=O)[O-])s1 | 0.316µM | 0 | 0 | 15.8µM
CCOC(=O)c1ccc(-n2c(CN3CCC(C(N)=O)CC3)nc3ccc([N+](=O)[O-])cc3c2=O)cc1 | 11µM | ? | 0 | 0
CCN(CC)CCn1c(NC(=O)c2ccc(Cl)cc2)nc2ccccc21 | 0 | 0 | 0 | 0
Cn1cnc([N+](=O)[O-])c1Sc1ncnc2nc[nH]c12 | 10µM | 0 | 0 | 0
CCOC(=O)C=C(C(=O)OCC)C(=O)OCC | 1.6µM | 0 | 0 | 0
CCCS(=O)(=O)c1nnnn1-c1cccc(OC)c1 | 5.62µM | ? | 0 | 0
Cc1ccc(N/N=C/c2ccncc2)cc1 | 50µM | 0 | 0 | 0
Cc1cc(/C=C2\C(=O)NC(=O)N(c3ccc(Br)cc3)C2=O)c(C)n1-c1cc(C(=O)O)cc(C(=O)O)c1 | 8.9µM | 0 | 0 | 0
CCN(CC)S(=O)(=O)c1ccc2c(c1)nc(CCC(=O)Nc1ccc(N3CCOCC3)cc1)n2C | 0 | 0 | 0 | 0
Brc1ccc(-c2ccc(CNCc3ccccn3)o2)cc1 | 40µM | ? | 0 | 0
O=C1NN(c2ccccc2)C(=O)/C1=C\c1coc2ccc(O)cc2c1=O | 15.8µM | ? | 0 | 0
Cc1c(Nc2ncnc3c2cnn3-c2ccccc2)c(=O)n(-c2ccccc2)n1C | 0 | 0 | 0.141µM | 0
COC(=O)c1cccc(Cn2c(Cl)c(/C=N/NC(=O)c3ccco3)sc2=O)c1 | 35.5µM | 0 | 0 | -
COC(=O)C[C@H]1c2ccccc2C2=C(C[C@@H](C)[C@H]3C(=O)N(c4ccccc4)C(=O)[C@@H]23)N1C(=O)OC | - | - | - | 0[12.9 µM]
Cc1cc(C(=O)N2CC=C(c3ccccc3)CC2)c2ccccc2n1 | 0 | 0 | 0 | -
COC(=O)COc1ccc(S(=O)(=O)NCCC2=CCCCC2)cc1C | 0 | 0 | 0 | 0
Cc1nc(Cl)nc(N(C)c2ccccc2)c1[N+](=O)[O-] | 4.47µM | 0 | 0 | 0
O=C(NC(=S)N1CCN(c2ccc(F)cc2)CC1)c1cccs1 | 0 | 0 | 0 | 0
Cn1cc(C(=O)NCc2ccccc2)c(=O)c2cc(S(=O)(=O)N3CCCCCC3)ccc21 | 0 | 0 | - | -
CCOC(=O)CSc1nnc(-c2ccco2)n1-c1ccc(C)cc1 | ? | 0 | 0 | 0
O=C(Nc1cccc(S(=O)(=O)N2CCCCC2)c1)C1COc2ccccc2O1 (stereo not given) | - | - | 0 | -
Cc1ccc(S(=O)(=O)C(CNS(=O)(=O)c2ccc(F)c(C)c2)c2cccs2)cc1 (stereo not given) | 0.63µM | 0 | - | -
COCCCNC(=O)c1ccc(CSCc2ccc(C)cc2)o1 | 40µM | 0 | 0 | 0
Cc1ccccc1C(=O)NC(=S)NCCc1ccccc1 | 7.1µM | 0 | 0 | 0
SMILES | Sm TGR inh | AmpC detergent | AmpC no deterg | FBPA Giardia inh
Cc1cc(C)c2c(=O)n(CC(=O)N3CCC(N4CCCCC4)CC3)sc2n1 | 0 | 56µM | 20µM | 0
COc1ccc(Cc2nc(-c3ccc(-n4cccc4)cc3)no2)cc1OC | 0 | 0 | 8.9µM | 0
O=S(=O)(Nc1ccc(O)c2ccccc12)c1ccc(Br)cc1 | 20µM | 0 | 11µM | -
O=[N+]([O-])c1cc(CN2CCN(c3ccccc3)CC2)c(O)c2ncccc12 | - | 0 | 0 | ?
CC(=O)Nc1ccc(S(=O)(=O)N(Cc2cc3ccc(C)cc3[nH]c2=O)CC2CCCO2)cc1 (stereo not given) | 0 | 0 | 0 | -
COc1ccccc1CN1CC(C(=O)NCCc2ccc(C)o2)CCC1=O (stereo not given) | 25µM | 0 | 0 | -
CC(/C=C/c1ccco1)=N\NC(=O)c1cccc(Cl)c1 | 0 | 0 | 0 | 0
CCOC(=O)C1CCN(C(=O)c2ccccc2CCc2ccccc2)CC1 | 0 | 0 | 0 | 0
Brc1ccc2c(c1)C(OC1CN3CCC1CC3)c1ccccc1CS2 (stereo not given) | 89µM | 0 | 0 | 0
Cc1c(NC2(C#N)CCCCC2)c(=O)n(-c2ccccc2)n1C | 20µM | 0 | 0 | 0
Clc1cccc(-c2ccc(CNCc3ccccn3)o2)c1 | 13µM | 0 | 0 | 0
Cc1ccc(C(=O)N2CCN(C(=O)c3ccccc3)C2c2ccc(N(C)C)cc2)cc1 (stereo not given) | 0 | 0 | 0 | 0
CCc1c2c(nc3cccc(OC)c13)OC(CC)C2 (stereo not given) | - | - | - | 0
O=C(CCS(=O)(=O)c1ccccc1)Nc1nc2cc3c(cc2s1)OCO3 | 10µM | 0 | 0 | 0
CN(C)N1C(N)=C(C#N)C(c2ccc(Br)cc2)C2=C1CC(C)(C)CC2=O (stereo not given) | 0 | 0 | 0 | 0
Oc1ccc(COc2cccc3ccccc23)c2cccnc12 | 8.91µM | 0 | 0 | -
COc1ccc(C(=O)NN2C(=O)C3C4C=CC(O4)C3C2=O)cc1 (stereo not given) | 18µM | 0 | 0 | 0
CCCOc1ccc(C(=O)NNC(=S)NC(=O)c2cc(-c3ccccc3)nc3ccccc23)cc1 | 0 | 0 | 4.47µM | ?
CCN1C(=NCCc2c[nH]c3ccccc23)N[C@@H](c2ccccc2)[C@H](C(=O)OC)[C@H]1C | 44.7µM | ? | 0 | 0
CC(NC(=O)c1ccc(Cl)c(Cl)c1)c1ccc(-c2ccccc2)cc1 (stereo not given) | 0 | 0 | 0 | 0
Cc1ccc2cc(CN(Cc3ccco3)S(=O)(=O)c3c(C)ccc4nsnc34)c(=O)[nH]c2c1 | 8.9µM | 0 | 0 | 0
Cn1c(=O)cc(Nc2ccccc2)[nH]c1=O | 0 | 0 | 0 | 0
O=C(NC1CCCC1)C(c1ccccc1)N(Cc1cccnc1)C(=O)Cc1cccs1 (stereo not given) | 0 | 0 | 0 | 0
CC(=O)N[C@@H](C(=O)O)C(C)(C)SN=O | - | - | - | 0
CCC(=O)NC1CCN(C(=S)NC)CC1 | 0 | 0 | 0 | 0
SMILES | Sm TGR inh | AmpC detergent | AmpC no deterg | FBPA Giardia inh
Cc1cccc(C(=O)N(Cc2ccccc2F)C2CCS(=O)(=O)C2)c1 (stereo not given) | 0 | 0 | - | -
O=C(CCS(=O)(=O)Cc1ccccc1F)N1CCc2ccccc2C1 | 0 | 0 | 0 | 0
Cn1c(C(C#N)C2=C(Cl)C(=O)N(c3ccccc3)C2=O)nc2ccccc21 (stereo not given) | 44.7µM | ? | 0 | ?
O=[N+]([O-])c1cc(Br)cc(C=Nc2ccc3c(c2)OCO3)c1O | 18µM | 0 | 0 | 0
O=C(Cc1sc(Nc2ccccc2)nc1-c1ccccc1)NCc1ccccn1 | 25µM | 0 | 0[11.4 µM] | 0
COc1ccccc1CNC(=O)c1cn(C)c2ccc(S(=O)(=O)N(C)C3CCCCC3)cc2c1=O | 0 | 0 | - | -
C/C(=C\c1ccccc1)C(=O)NCCc1ccccc1 | - | 0 | 0 | 0
COc1ccc(C(=O)OCC(=O)NCc2ccco2)cc1OC | 35.5µM | ? | 0 | 0
Cc1ccccc1CNC(=O)C1CCCN(c2nnc(-n3c(C)ccc3C)s2)C1 (stereo not given) | ? | 0 | - | -
CNc1ccc(S(=O)(=O)NCC(=O)OCC(=O)Nc2cccc(Cl)c2Cl)cc1[N+](=O)[O-] | 0 | 0 | 25µM | 0
CSc1nsc(/C=C/Nc2ccc(F)cc2)c1C#N | 0 | 0 | 0 | ?
Oc1ccc(/C(Cc2ccccn2)=N\Nc2ccccc2)c(O)c1 | ? | 0 | 0 | ?
